From PubChem BioAssay
Tgondii IFNg: blocks Toxoplasma gondii growth in the presence of IFN-gamma; Toxoplasma gondii growth in IFN-gamma-treated host cells; hits give low values; activity change, negative = inhibition, % (concentration not given with the values); 69,000 tested, 3.8% active; AID 1259416; in the data active means activity change below about -70%, passing the limit was not always enough;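 further: host cells are HeLa cells infected with Toxoplasma gondii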
* = called active by the depositor. The sample as a whole holds a higher share of hits than the screen did.

For CCCc1cc(C(=O)NC(C)c2nnc3n2CCNCC3)cs1 (stereo not drawn) the results were Tgondii IFNg 5.
Screening O=C(Nc1ccc(-c2nc(-c3ccccc3)co2)cc1)Nc1cccc(Br)c1 returned Tgondii IFNg 19.
For CCCCCCSc1nsc(NC(C)=O)n1 the results were Tgondii IFNg 55.
CCn1c(C2CCN(Cc3cccn3-c3cccnc3)CC2)n[nH]c1=O was read as Tgondii IFNg 6.
O=C(CCN1CCCO1)N1CCOc2c(O)cc(-c3cccnc3)cc2C1 was read as Tgondii IFNg 5.
For COC1CCN(C(=O)c2cc(Cc3n[nH]c(=O)c4ccccc34)ccc2F)CC1 the results were Tgondii IFNg 11.
COC(=O)Nc1nc2ccc(C(=O)c3ccccc3)cc2[nH]1 was read as Tgondii IFNg -79*.
Clc1ccc(-n2ncc3c(NC4CCCCCCCCCCC4)ncnc32)cc1 was read as Tgondii IFNg 11.
NNC(=S)NC1CC2CC1C1C=CCC21 (stereo not drawn) was read as Tgondii IFNg 35.
Cc1nc(-c2ccc(F)cc2)sc1CCNC(=O)C(=O)Nc1ccc2c(c1)OCO2 was read as Tgondii IFNg -72*.
CC1=CC[C@@H]2CN(Cc3ccc(CN(C)S(C)(=O)=O)o3)C[C@@H]2C1 was read as Tgondii IFNg 1.
C(=N\NC1=NCCN1)/c1c2ccccc2c(/C=N/NC2=NCCN2)c2ccccc12 was read as Tgondii IFNg -75*.
`Cc1nnc(Nc2cccc(C3CCN(S(=O)(=O)c4ccc(F)cc4)CC3)n2)s1` gave Tgondii IFNg -6.
For CC(=O)OC(c1ccccc1)c1cc2ccc1CCc1ccc(cc1)CC2 (stereo not drawn) the results were Tgondii IFNg 6.
O=C(COc1ccc(Cl)cc1)Nc1ncccn1 was read as Tgondii IFNg 19.
`COCC1CN(C(=O)c2ccnnc2)Cc2cnn(C)c21` (stereo not drawn) gave Tgondii IFNg 6.
For COc1ccc(S(=O)(=O)Nc2ccc3c(c2)C(=O)N([C@H](C)CO)C[C@@H](C)[C@@H](CN(C)Cc2ccc(C(F)(F)F)cc2)OCCCC[C@H](C)O3)cc1 the results were Tgondii IFNg -120*.
Screening CCN(CC)C(=O)c1sc(NC(=O)c2c(OC)cccc2OC)c(C#N)c1C returned Tgondii IFNg -83*.
Screening O=C(Cc1cccnc1)N1[C@H](CNCC2CCC2)[C@H](c2ccccc2)[C@@H]1CO returned Tgondii IFNg -30.
Screening COC(=O)CC(=O)Nc1ccc(-c2nc(-c3ccccc3)co2)cc1 returned Tgondii IFNg 191.
CCOC(=O)Cc1csc(NC(=O)Cc2ccc(C)cc2)n1 was read as Tgondii IFNg -69.
For COc1ccc(-c2cc(C3CCN(C(C)=O)CC3)ccn2)cc1 the results were Tgondii IFNg 74.
Cc1ccccc1C(=O)NCCc1sc(-c2ccc(Cl)cc2)nc1C was read as Tgondii IFNg -56.
Screening O=C(C[C@@H]1C=C[C@@H](NC(=O)Cc2cccnc2)[C@@H](CO)O1)NCc1ccc2c(c1)OCO2 returned Tgondii IFNg -43.
Screening O=C(c1cccc(-n2cnnc2)n1)N1CCCC(c2ccn[nH]2)C1 (stereo not drawn) returned Tgondii IFNg 26.
Screening C=CCNC(=O)c1ccc(-c2cccc(-n3cccn3)c2)o1 returned Tgondii IFNg 3.
`CS(=O)(=O)N1C[C@H]2CC[C@@]3(N=C(c4ccccc4)NC3=O)[C@H]2C1` gave Tgondii IFNg -15.
Screening CN(C)c1nc2c(c(=O)[nH]1)CCN(S(=O)(=O)N1CCCCCC1)C2 returned Tgondii IFNg 3.
Screening Cc1cc(CC(=O)NCc2cnc3c(C)cccn23)on1 returned Tgondii IFNg 4.
For CC(C)C(=O)NCC1CCN(Cc2cnc(-c3ccco3)nc2)C1 (stereo not drawn) the results were Tgondii IFNg 3.
`COc1ccc(C(=O)N2CCc3c([nH]c4ccccc34)C2c2ccc(Cl)cc2)cc1OC` (stereo not drawn) gave Tgondii IFNg 12.
Screening CCOC(=O)n1ccn(C)c1=S returned Tgondii IFNg 12.
For COc1ccccc1CC(=O)Nc1ccc(-c2nc(Cn3nc(C)cc3C)c(C)o2)cc1 the results were Tgondii IFNg -80*.
For CC1=C(/C=C/C(C)=C/C=C/C(C)=C/CO)C(C)(C)CCC1 the results were Tgondii IFNg 17.
Screening O=C(c1ccco1)N1CCc2c([nH]c3ccccc23)C1c1cccnc1 (stereo not drawn) returned Tgondii IFNg -44.
Cc1noc(-c2cc(=O)n(CC(=O)Nc3cccc(C(C)C)c3)c3ccccc23)n1 was read as Tgondii IFNg -25.
COc1cccc(OC)c1C(=O)NCCc1csc(-c2ccc(Cl)cc2)n1 was read as Tgondii IFNg 35.
Cc1nccn1CCNC(=O)C1ON=C(c2ccc(F)cc2)C1C (stereo not drawn) was read as Tgondii IFNg 7.
